A short description of assay [1]: A549 cell viability effects, profiling panel, calcein-AM fluorescence, 48 h, basal (AID 1162). The following applies: higher = more signal.
A short description of assay [2]: adipocyte viability effects, profiling panel, cell-based, 3T3-L1 adipocytes, calcein-AM fluorescence, 48 h, basal (AID 1163). The following applies: 3T3-L1 adipocytes viability, higher = more signal.
Assay [3] in a line: HepG2 cell viability effects, profiling panel, calcein-AM fluorescence, 48 h, basal (AID 1164). The following applies: higher = more signal.
Assay [4] in a line: MM1S cell viability effects, profiling panel, calcein-AM fluorescence, 48 h, basal (AID 1165).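 Also: viability of MM1S multiple myeloma cells under basal unstimulated conditions.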 The settings on record: higher = more signal.
A short description of assay [5]: basal RPMI8226 viability, no added stimulus, profiling panel, cell-based, calcein-AM fluorescence, 48 h, PK04 Diversity Set (AID 1166).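 Also: cells grown under basal conditions without added stimulus.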 The settings on record: RPMI8226 myeloma viability, higher = more signal.
Assay [6] in a line: basal HepG2 mitochondrial membrane potential changes, profiling panel, cell-based, JC-1 fluorescence, 24 h, 100 nL compound (AID 1167). The following applies: higher = more signal.
The nature of assay [7]: basal 3T3-L1 adipocyte mitochondrial potential changes, profiling panel, cell-based, JC-1 fluorescence, 3T3-L1 adipocytes, 24 h, 100 nL compound (AID 1168). The following applies: JC-1 mitochondrial fluorescence, higher = more signal, called active from +8 up or from −8 down.
A short description of assay [8]: basal RPMI8226 mitochondrial membrane potential changes, profiling panel, cell-based, JC-1 fluorescence, 24 h, 100 nL compound (AID 1169). The settings on record: RPMI8226 myeloma, JC-1 mitochondrial potential fluorescence, higher = more signal.
A short description of assay [9]: basal MM1S mitochondrial membrane potential changes, profiling panel, cell-based, JC-1 fluorescence, 24 h, 100 nL compound (AID 1170). The settings on record: higher = more signal.
Assay [10] can be described thus: A549 lung cancer cell viability effects, profiling panel, resazurin fluorescence, 24 h, PK04 Diversity Set (AID 1171). The settings on record: higher = more signal, called active from +8 up or from −8 down. In general terms: Resazurin is reduced to fluorescent resorufin, in cell work by metabolically active cells.

SMILES strings stand for the structures. The source made the active and inactive calls.
Also: test concentration not given here.

`[N-]=[N+]=Nc1ccccc1[C@H]1OC(c2ccc(OCCCO)cc2)=N[C@@]1(Cc1ccccc1)C(=O)N1CCOCC1`: the z-score in assay [1] is -1.59; in assay [2], 0.539; in assay [3] it was -1.12; in assay [4], -2.4; in assay [5], -3.94; in assay [6] it was -0.273. The z-score in assay [7] was 0.598 (inactive); in assay [8], -1.09; in assay [9], -2.67; in [10], -2.74 (inactive).

For `CC(C)C(=C=CC[C@H](O)c1ccc(CO)o1)CCO`, the z-score in assay [1] was -0.0934; in assay [2], -0.33; in [3], -0.0026; in assay [4], -1.25; in [5], -0.2; in [6], -0.427. For the same compound, the z-score was -0.0538 (inactive) in assay [7], -0.533 in assay [8], 0.019 in assay [9] and -0.507 (inactive) in assay [10].

On to `C=CCC(OC(C)=O)[C@@H]1[C@@H](N(Cc2cc3ccccc3o2)C(=O)Cc2ccc(OC)cc2)c2cc(OCCCO)ccc2N1C(=O)c1ccc2ccccc2c1` (stereo not given in full), for which the z-score in assay [1] is 0.0348; in assay [2], 0.25; in assay [3], 0.663; in [4], 0.817; in [5], -0.668; in assay [6], 1.4. Also, the z-score in [7] is -0.38 (inactive); in assay [8], -0.0277; in assay [9], 1.11; in [10] it was -1.34 (inactive).

Turning to `CCCC(=O)N(CCc1c[nH]c2ccccc12)[C@@H]1CC(C(=O)NCCO)=C[C@H](Oc2c(I)cc(CO)cc2OC)[C@H]1O`, the z-score in [1] was 0.0593; in assay [2], -0.0939; in assay [3], 0.0635; in assay [4], 0.704; in assay [5] it was 0.0598; in [6], 0.149. The z-score in [7] was -0.937 (inactive); in assay [8], -0.178; in assay [9], -1.49; in [10] it was -0.558 (inactive).

Consider `COC(=O)[C@@]1(Cc2ccc(OC)cc2)[C@H]2c3cc(C(=O)N4CCCC4)n(CCc4ccc(O)c(O)c4)c3C[C@H]2CN1C(=O)c1ccccc1`, for which the z-score in assay [1] is -0.393; in assay [2], 0.609; in assay [3], -0.0727; in [4], -3.36; in assay [5], -2.19; in assay [6] it was 0.923. The z-score in assay [7] is -1.13 (inactive); in assay [8], -0.445; in assay [9] it was -1.13; in assay [10], -0.0046 (inactive).

Turning to `CC(C)Cc1ccc(CN2CC[C@@H](N)C2)cc1`, the z-score is -0.336 in assay [1]; 0.202 in [2]; -0.375 in assay [3]; -3.15 in [4]; -1.65 in [5]; 2.5 in assay [6]. For the same compound, the z-score is -0.559 (inactive) in [7], -0.502 in assay [8], -2.86 in [9] and 3.36 (inactive) in assay [10].

Take `COc1ccc([Si](C)(C)[C@@H]2[C@@H](CCn3cc(CCO)nn3)O[C@]3(C(=O)N(Cc4cccc(N5C(=O)c6cccc7cccc5c67)c4)c4ccccc43)[C@H]2C)cc1`: the z-score was -2.01 in [1]; 1.32 in assay [2]; -4.46 in assay [3]; -2.86 in assay [4]; -4.41 in assay [5]; -0.414 in assay [6]. The z-score in assay [7] is 1.02 (inactive); in assay [8], -0.931; in assay [9], -2.16; in assay [10], -3.53 (inactive).

With `CC[C@@H]1C=C(C(=O)O)[C@H](c2cccc3ccccc23)N1S(=O)(=O)c1ccc(C)cc1`, the z-score in [1] was -1.17; in [2], -0.101; in [3] it was 0.338; in assay [4], -0.585; in assay [5], -0.392; in assay [6] it was -0.384. Moreover, the z-score in assay [7] is 0.291 (inactive); in assay [8], 1.17; in [9], -1.16; in assay [10] it was -0.376 (inactive).

For `COC(=O)[C@@]1(Cc2ccc(OC)cc2)[C@H]2c3cc(C(=O)N4CCCC4)n(CCSCCO)c3C[C@H]2CN1C(=O)c1ccccc1`, the z-score is -0.35 in assay [1]; 0.319 in assay [2]; -0.814 in assay [3]; -2.68 in [4]; -0.804 in assay [5]; 1.5 in [6]. Besides, the z-score in assay [7] was -1.29 (inactive); in [8], -0.689; in assay [9] it was 0.168; in assay [10], 1.57 (inactive).

As for `OCCCC1=CC(C2CC2)N(Cc2cccc(OC(F)(F)F)c2)CC1` (stereo not given), the z-score is -0.346 in [1]; 0.643 in [2]; 0.43 in assay [3]; -0.522 in assay [4]; 0.0997 in [5]; 0.64 in assay [6]. Moreover, the z-score is 0.319 (inactive) in assay [7], 0.48 in assay [8], 0.572 in [9] and 1.83 (inactive) in assay [10].

For `CCCC=C(CCC)[C@@H](NC(=O)OCC(C)C)c1ccccc1`, the z-score in assay [1] is -0.628; in [2], 0.722; in [3], -0.927; in assay [4] it was -0.0228; in [5], -1.71; in assay [6], 0.485. Also, the z-score in assay [7] was -0.594 (inactive); in assay [8], 0.0132; in [9], -0.558; in assay [10], 0.292 (inactive).

`C=CCOC(=O)[C@H]1[C@@H]2C(=O)O[C@@H](c3ccccc3)[C@@H](c3ccccc3)N2[C@@H](c2ccc(OCCOC(=O)[C@H]3C[C@H]4C(=O)N[C@@H](CCCCN(C)C)C(=O)N4[C@H]3c3cccc(OCCO)c3)cc2)[C@]12C(=O)Nc1ccc(I)cc12`: the z-score in [1] is -0.226; in assay [2], -0.512; in [3], 1.22; in assay [4] it was -2.14; in assay [5], -1.82; in assay [6] it was -1.92. Further, the z-score in [7] is -1.13 (inactive); in assay [8], -0.157; in [9], -0.465; in [10], 0.477 (inactive).

As to `O=C1C2C=CC(C(O)c3cc(C(F)(F)F)cc(C(F)(F)F)c3)N(Nc3ccccc3)C2C(=O)N1c1ccccc1` (stereo not given), the z-score in assay [1] was 1.3; in [2], -1.48; in [3], 0.662; in [4], -2.24; in assay [5], -3.52; in assay [6] it was -4.32. The z-score is -1.36 (inactive) in [7], -0.982 in assay [8], -0.994 in assay [9] and 0.626 (inactive) in [10].

With `COC(=O)C(CC#Cc1ccc2c(c1)[C@]1(C(=O)N2)[C@H](c2ccc(O)cc2)N2[C@H](c3ccccc3)[C@H](c3ccccc3)OC(=O)[C@H]2[C@@H]1C(=O)N1CCN(c2ncccn2)CC1)C(=O)OC`, the z-score was -0.112 in assay [1]; -0.274 in assay [2]; 0.9 in assay [3]; -2.43 in assay [4]; -4.48 in assay [5]; -0.758 in assay [6]. The z-score in assay [7] is 0.999 (inactive); in assay [8], -1.07; in assay [9] it was -2.02; in assay [10] it was -0.558 (inactive).

On to `CC(C)(C)OC(=O)CC[C@@]1(C(=O)N2CCCCC2)N=C(c2ccc(OCCCO)cc2)O[C@@H]1c1ccccc1`, for which the z-score was -0.637 in assay [1]; 0.452 in assay [2]; 0.644 in assay [3]; -1.99 in assay [4]; -2.22 in [5]; 1.59 in assay [6]. For the same compound, the z-score in assay [7] is 0.0803 (inactive); in assay [8], -0.636; in assay [9], 0.0287; in assay [10], 0.894 (inactive).

Consider `COc1ccc([C@H]2C[C@H]3C(I)=C[C@@H]2C(=O)[C@]32CO2)cc1`, for which the z-score is -0.87 in assay [1]; 0.698 in [2]; -0.856 in [3]; -3.23 in assay [4]; -2.81 in [5]; -0.22 in [6]. Further, the z-score is 0.315 (inactive) in assay [7], -0.474 in assay [8], -0.967 in assay [9] and 0.46 (inactive) in assay [10].

These data come from PubChem BioAssay.
